Test [1] in a line: qHTS assay to identify small molecule antagonists of the estrogen related receptor (ERR) signaling pathway - cell viability counter screen (AID 1224818).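 Note: series mostly up to about 46 µM; viability measured after 17.5 h of compound exposure.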 Summed up:
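After a 6 h pre-incubation, ERR cells were dosed by pin tool with compounds, positive/negative controls or DMSO alone. Following 17.5 h at 37 C and 30 min with CellTiter-Fluor, fluorescence was recorded.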
Background: In qHTS, concentration-response curves come from the screen itself.

Test [2] is described as follows: qHTS assay to identify small molecule antagonists of the estrogen related receptor (ERR) signaling pathway (AID 1224819;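 note: luminescence from an ERR-driven luciferase reporter measured with One-Glo reagent; series mostly up to about 46 µM; nearly all actives have a fitted effect of over 50% in size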). Summed up:
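Luminescence readout (One-Glo, 30 min, RT) of ERR cell line after 18 h compound exposure at 37 C; cells seeded 2,000/well, pre-incubated 6 h, compounds pinned from DMSO stocks.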

Test [3] is described as follows: qHTS assay to identify small molecule agonists of the estrogen related receptor (ERR) signaling pathway (AID 1224820). Note: potency is the fitted concentration of half-maximal effect. A digest of the protocol: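 ERR reporter cell line (from NTP), 2,000 cells/well, incubated 6 h before compound addition, then 18 h at 37 C. Luminescence measured 30 min after One-Glo reagent at room temperature.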
The test system of test [4] is estrogen-related receptor alpha (ERRalpha) with PGC-1alpha coactivator, human. Briefly: qHTS assay to identify small molecule antagonists of the estrogen related receptor signaling pathway with the pleiotropic PPARgamma coactivator (PGC) (AID 1224821; calls by dose curve;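 note: series mostly up to about 46 µM; lower luminescence signal means antagonism of PGC/ERR signalling; nearly all actives have a fitted effect of over 50% in size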). A digest of the protocol: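 PGC/ERR reporter cell line, plated 6 h before compound addition, then exposed 18 h at 37 °C. Luciferase activity read by luminescence 30 min after One-Glo addition; decrease indicates antagonism.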

A short description of test [5]: qHTS assay to identify small molecule antagonists of the estrogen related receptor signaling pathway with the pleiotropic PPARgamma coactivator (PGC) cell viability counter screen (AID 1224822;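 note: series mostly up to about 46 µM; viability read after 17.5 h compound exposure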). Summed up:
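PGC/ERR cells were plated at 2,000 per well and allowed 6 h to settle before compound addition. Following 17.5 h at 37 C, CellTiter-Fluor reagent was added and fluorescence was read 30 min later.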

Test [6] can be described thus: qHTS assay to identify small molecule agonists of the estrogen related receptor signaling pathway with the pleiotropic PPARgamma coactivator (PGC) (AID 1224823). Note: potency is the fitted concentration of half-maximal effect. A digest of the protocol:
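PGC/ERR reporter cells seeded 6 h, then exposed to compounds (23 nL in DMSO) for 18 h at 37 C. One-Glo luciferase luminescence read after 30 min at room temperature.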

Results filed as inconclusive are left out. Active and inactive are the calls of the source. Unless noted, calls come from the whole dose curve; as a rule, active = well fitted curve in the direction sought with a large enough effect in the repeat runs; inconclusive = weak or mixed curves; inactive = no such curve, though single readings can be large; an effect the other way counts as inactive or inconclusive.

The text below walks through data of PubChem BioAssay (Tox21).

On to `CCCn1c(=O)c2[nH]c(-c3ccc(S(=O)(=O)O)cc3)nc2n(CCC)c1=O`, for which the Potency entry in test [1], in test [2], in test [3], in test [4], in test [5] and in test [6] was “inactive” in each case.

For `Cc1cc(Cn2cnc3c2C[C@@H](C(=O)O)N(C(=O)C(c2ccccc2)c2ccccc2)C3)ccc1N`, the Potency result in test [1], in test [2], in test [3], in test [4], in test [5] and in test [6] was “inactive” each time.

`Nc1nc2c(cnn2CCc2ccccc2)c2nc(-c3ccco3)nn12`: the Potency result in test [1], in test [2], in test [3], in test [4], in test [5] and in test [6] was “inactive” in each case.

Regarding `N[C@@H](Cc1ccc(F)cc1)C(=O)O`, the Potency result in test [1], in test [2], in test [3], in test [4], in test [5] and in test [6] was “inactive” each time.

`Cc1nc(N=Nc2ccc(C(=O)O)cc2)c(COP(=O)(O)O)c(C=O)c1O`: the Potency result in test [1], in test [2], in test [3], in test [4], in test [5] and in test [6] was “inactive” each time.

Regarding `Nc1ccc(CCNc2ncnc3c2ncn3C2OC(CO)C(O)C2O)cc1` (stereo not given), the Potency result in test [1], in test [2], in test [3], in test [4] and in test [5] was “inactive” throughout. The Potency in test [6] is 12.3 µM (active).

Consider `N#Cc1cc2nc(O)c(O)nc2cc1[N+](=O)[O-]`, for which the Potency result in test [1], in test [2], in test [3], in test [4], in test [5] and in test [6] was “inactive” in each case.

Turning to `C=C(C)C1CC=C(C(=O)O)CC1` (stereo not given), the Potency entry in test [1], in test [2], in test [3], in test [4], in test [5] and in test [6] was “inactive” in each case.

On to `NC1(C(=O)O)CC1`, for which the Potency entry in test [1], in test [2], in test [3], in test [4], in test [5] and in test [6] was “inactive” throughout.

With `COC(=O)C(C)(N)Cc1ccc(O)cc1` (stereo not given), the Potency entry in test [1], in test [2], in test [3], in test [4], in test [5] and in test [6] was “inactive” each time.

In the case of `COc1ccc(CCN(C)CCc2ccc(OC)c(OC)c2)cc1OC`, the Potency entry in test [1], in test [2], in test [3], in test [4], in test [5] and in test [6] was “inactive” in each case.

On to `O=C(O)c1cc(=O)c2c(Cl)cc(Cl)cc2[nH]1`, for which the Potency entry in test [1], in test [2], in test [3], in test [4], in test [5] and in test [6] was “inactive” throughout.

In the case of `O=C1Cc2c([nH]c3ccc(Br)cc23)-c2ccccc2N1`, the Potency entry in test [1], in test [2], in test [4] and in test [5] was “inactive” each time. Also, the results for the Potency in test [3] and in test [6] were 2.98 µM (active) and 1.23 µM (active), respectively.

As to `CC(N)=NCCCC[C@@H](N)C(=O)O`, the Potency entry in test [1], in test [2], in test [3], in test [4], in test [5] and in test [6] was “inactive” throughout.

As for `N=S(=O)(O)Cc1noc2ccccc12`, the Potency entry in test [1], in test [2], in test [3], in test [4], in test [5] and in test [6] was “inactive” throughout.

Take `CCCOC(=O)c1c(-c2ccccc2)nc(CC)c(C(=O)SCC)c1CCC`: the Potency entry in test [1], in test [2], in test [3], in test [4], in test [5] and in test [6] was “inactive” in each case.

As for `C#CC(N)CCC(=O)O` (stereo not given), the Potency entry in test [1], in test [2], in test [3], in test [4], in test [5] and in test [6] was “inactive” throughout.

For the compound `N#C/C(=C\c1ccc(O)c(O)c1)C(=O)c1ccc(O)c(O)c1`, the Potency result in test [1], in test [2], in test [3], in test [4], in test [5] and in test [6] was “inactive” each time.

With `O=C(O)c1cc(=O)c2ccccc2[nH]1`, the Potency result in test [1], in test [2], in test [3], in test [4], in test [5] and in test [6] was “inactive” each time.

Regarding `CSC(N)=NCCC[C@H](N)C(=O)O`, the Potency entry in test [1], in test [2], in test [3], in test [4], in test [5] and in test [6] was “inactive” each time.

As to `O=C1NC(=O)C(c2ccccc2[N+](=O)[O-])=C1Nc1ccc(O)c(Cl)c1`, the Potency entry in test [1], in test [2], in test [3], in test [4], in test [5] and in test [6] was “inactive” in each case.

Consider `NC(N)=N[C@@H](CCC(=O)O)C(=O)O`, for which the Potency result in test [1], in test [2], in test [3], in test [4], in test [5] and in test [6] was “inactive” each time.

As for `CN[C@H](CC(=O)O)C(=O)O`, the Potency result in test [1], in test [2], in test [3], in test [4], in test [5] and in test [6] was “inactive” throughout.

For `Nc1ncnc2c1ncn2C1CCCC1`, the Potency entry in test [1], in test [2], in test [3], in test [4], in test [5] and in test [6] was “inactive” throughout.

Take `CC(C)(C=O)Cc1cc(C(C)(C)C)c(O)c(C(C)(C)C)c1`: the Potency result in test [1], in test [2], in test [3], in test [4], in test [5] and in test [6] was “inactive” each time.

On to `OCC1NCC(O)C(O)C1O` (stereo not given), for which the Potency result in test [1], in test [2], in test [3], in test [4], in test [5] and in test [6] was “inactive” each time.

Consider `N[C@@H](Cc1ccc(O)c(O)c1)C(=O)O`, for which the Potency entry in test [1], in test [2], in test [3], in test [4], in test [5] and in test [6] was “inactive” in each case.

Consider `C=CCN1CCc2cc(O)c(O)cc2C(c2ccccc2)C1` (stereo not given), for which the Potency result in test [1], in test [2], in test [3], in test [4], in test [5] and in test [6] was “inactive” each time.

Consider `N=C(N)SCCc1cnc[nH]1`, for which the Potency result in test [1], in test [2], in test [3], in test [4], in test [5] and in test [6] was “inactive” throughout.

For `Cc1cccc(/C=C/c2ccccc2)n1`, the Potency entry in test [1], in test [2], in test [4] and in test [5] was “inactive” throughout. Moreover, the values for the Potency in test [3] and in test [6] were 13.3 µM (active) and 13.9 µM (active), respectively.
